{"source": "the supplement of paper PMC3334620", "note": "In all, about 33,000 sequences were measured (“E-score (-0.5 to 0.5)”: median about -0.016, highest 2% from about 0.3 on). This excerpt belongs to a sample that is enriched for the highest values.", "data": [{"biological_target": "T1, Yer184c (UniProt P39961)", "T1 sequence": "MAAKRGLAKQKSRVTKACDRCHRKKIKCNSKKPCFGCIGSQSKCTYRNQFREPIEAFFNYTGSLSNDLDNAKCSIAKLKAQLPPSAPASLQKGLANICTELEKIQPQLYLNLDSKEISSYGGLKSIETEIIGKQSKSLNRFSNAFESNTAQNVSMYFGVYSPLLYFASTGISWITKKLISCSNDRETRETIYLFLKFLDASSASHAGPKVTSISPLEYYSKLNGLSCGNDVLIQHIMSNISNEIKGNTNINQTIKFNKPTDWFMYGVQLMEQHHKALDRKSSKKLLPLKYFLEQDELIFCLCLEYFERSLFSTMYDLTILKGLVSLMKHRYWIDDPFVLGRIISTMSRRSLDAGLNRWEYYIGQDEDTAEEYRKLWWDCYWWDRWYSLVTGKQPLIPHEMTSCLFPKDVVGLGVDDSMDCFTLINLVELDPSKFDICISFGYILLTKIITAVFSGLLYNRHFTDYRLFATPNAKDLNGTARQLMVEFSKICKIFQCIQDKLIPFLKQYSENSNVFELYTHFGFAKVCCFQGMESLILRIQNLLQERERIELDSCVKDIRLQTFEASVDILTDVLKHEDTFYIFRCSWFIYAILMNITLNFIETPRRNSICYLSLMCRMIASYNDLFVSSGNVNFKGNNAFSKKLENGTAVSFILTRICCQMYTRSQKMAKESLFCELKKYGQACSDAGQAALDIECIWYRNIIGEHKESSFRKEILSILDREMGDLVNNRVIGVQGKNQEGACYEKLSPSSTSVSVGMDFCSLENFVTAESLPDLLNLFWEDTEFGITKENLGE", "experiment": "PBM E-score (8-mer binding enrichment) (E-score (-0.5 to 0.5)); higher = stronger / more preferred TF binding", "conditions": "protein concentration: 100 nM; construct: GST-full length", "method": "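Universal 'all 10-mer' protein binding microarrays (Agilent AMADID 015681) probed with GST-tagged S. cerevisiae TFs (full-length or DBD) made by in vitro transcription/translation (PURExpress), about 100-200 nM. Bound TF was detected with fluorescent anti-GST. Each ungapped 8-mer (which stands for itself and its reverse complement) is scored by the PBM enrichment score (E-score), a modified Wilcoxon-Mann-Whitney statistic from -0.5 to +0.5, computed with the Universal PBM Analysis Suite. Scale: above 0.35 generally sequence-specific binding.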", "values": [{"sequence": "ACAAGAAG", "PBM E-score": 0.048}, {"sequence": "GCCGAGAA", "PBM E-score": 0.368}, {"sequence": "GCGGAAAA", "PBM E-score": 0.216}, {"sequence": "AGGAATCA", "PBM E-score": 0.078}, {"sequence": "ACGGCTTC", "PBM E-score": 0.0891}, {"sequence": "TCCGCCGA", "PBM E-score": 0.316}, {"sequence": "CCTGTCAG", "PBM E-score": -0.101}, {"sequence": "ACGGCACA", "PBM E-score": 0.0865}, {"sequence": "ATCATTAG", "PBM E-score": 0.037}, {"sequence": "CAAGTGCC", "PBM E-score": -0.126}, {"sequence": "ATCCGGAG", "PBM E-score": 0.398}, {"sequence": "CAAATTTA", "PBM E-score": 0.119}, {"sequence": "ACTTCGGC", "PBM E-score": 0.269}, {"sequence": "CAAGCCGA", "PBM E-score": 0.324}, {"sequence": "AACCGAGC", "PBM E-score": 0.323}, {"sequence": "AAGGCTGC", "PBM E-score": -0.0369}, {"sequence": "CTATTTAA", "PBM E-score": 0.0903}, {"sequence": "CAAATACG", "PBM E-score": -0.00546}, {"sequence": "CGGAATAC", "PBM E-score": 0.353}, {"sequence": "CCGGCTGA", "PBM E-score": 0.327}, {"sequence": "AAGCACCA", "PBM E-score": -0.224}, {"sequence": "CTCCAGTC", "PBM E-score": -0.195}, {"sequence": "GGGCCGGA", "PBM E-score": 0.244}, {"sequence": "AGAGTAAC", "PBM E-score": 0.0419}, {"sequence": "CCCGACTC", "PBM E-score": -0.0899}, {"sequence": "AATCCGGC", "PBM E-score": 0.3}, {"sequence": "CGCAACGA", "PBM E-score": 0.0385}, {"sequence": "GGCGCCTA", "PBM E-score": -0.0826}, {"sequence": "AAATTGAT", "PBM E-score": 0.159}, {"sequence": "GCCGCTCA", "PBM E-score": -0.0363}, {"sequence": "AATTTATA", "PBM E-score": 0.24}, {"sequence": "ACCGGGAA", "PBM E-score": 0.28}, {"sequence": "GTAGCTAA", "PBM E-score": -0.0505}, {"sequence": "CATACCAC", "PBM E-score": 0.0462}, {"sequence": "CATCAGAG", "PBM E-score": -0.0413}, {"sequence": "AAGAGCAA", "PBM E-score": -0.0457}, {"sequence": "TATCGGAA", "PBM E-score": 0.351}, {"sequence": "TACCGGAA", "PBM E-score": 0.409}, {"sequence": "CTGCCGTA", "PBM E-score": -0.00407}, {"sequence": "GATGGACA", "PBM E-score": 0.183}, {"sequence": "GCACGGAA", "PBM E-score": 0.159}, {"sequence": "AACCGAAT", "PBM E-score": 0.199}, {"sequence": "CGCATTAG", "PBM E-score": -0.101}, {"sequence": "GATAAACC", "PBM E-score": 0.208}, {"sequence": "AAATAAAT", "PBM E-score": 0.34}, {"sequence": "AACATCAA", "PBM E-score": 0.156}, {"sequence": "CGGCCGGC", "PBM E-score": 0.42}, {"sequence": "GCTCAAAA", "PBM E-score": 0.199}, {"sequence": "CTGGCTGC", "PBM E-score": -0.198}, {"sequence": "AAACCCGA", "PBM E-score": 0.215}, {"sequence": "ACGCCAGA", "PBM E-score": -0.132}, {"sequence": "ATGGCCGG", "PBM E-score": 0.215}, {"sequence": "ATGGGCAC", "PBM E-score": -0.072}, {"sequence": "ACATACTC", "PBM E-score": 0.0395}, {"sequence": "CCGAACAA", "PBM E-score": 0.322}, {"sequence": "ATTTATCA", "PBM E-score": 0.258}, {"sequence": "CCCGAGAC", "PBM E-score": 0.0787}, {"sequence": "ACCGAAAA", "PBM E-score": 0.349}, {"sequence": "ATTGTTCG", "PBM E-score": 0.346}, {"sequence": "GTCCGGCA", "PBM E-score": 0.285}, {"sequence": "CCGGGTAC", "PBM E-score": 0.117}, {"sequence": "CTGGATTC", "PBM E-score": 0.00297}, {"sequence": "ACTAGCAC", "PBM E-score": -0.174}, {"sequence": "GCGGCTGA", "PBM E-score": -0.0974}, {"sequence": "CGCATGAA", "PBM E-score": 0.0183}, {"sequence": "ATTCGGAG", "PBM E-score": 0.205}, {"sequence": "ATTTTTAA", "PBM E-score": 0.333}, {"sequence": "CCTGGTTC", "PBM E-score": -0.0462}, {"sequence": "TTAATTAA", "PBM E-score": -0.041}, {"sequence": "AGCGGATC", "PBM E-score": 0.204}, {"sequence": "CGGCCGTC", "PBM E-score": 0.278}, {"sequence": "CCCCGAAC", "PBM E-score": -0.00623}, {"sequence": "ACGGCCAA", "PBM E-score": 0.192}, {"sequence": "AGCCGGCG", "PBM E-score": 0.372}, {"sequence": "CGGGATAG", "PBM E-score": 0.102}, {"sequence": "AGTCCAGG", "PBM E-score": -0.206}, {"sequence": "GACGGATA", "PBM E-score": 0.125}, {"sequence": "CCGGAGTC", "PBM E-score": 0.235}, {"sequence": "CCTCCGTA", "PBM E-score": -0.0207}, {"sequence": "CGTTTCAC", "PBM E-score": 0.135}, {"sequence": "CTCCGAGC", "PBM E-score": 0.271}, {"sequence": "ATTCGGGC", "PBM E-score": 0.141}, {"sequence": "AAGCGCCT", "PBM E-score": -0.14}, {"sequence": "GTTCGGCA", "PBM E-score": 0.368}, {"sequence": "AGACCGAT", "PBM E-score": 0.0681}, {"sequence": "CTGCCGGA", "PBM E-score": 0.349}]}]}
